Source: PubChem
Hits are enriched below; roughly 9.4% of the tested compounds scored in any of these assays.
Rab9 prom act: activates the Rab9 promoter; Huh7 Rab9 promoter-luciferase reporter, luminescence, 24 h; hit rate 2.8% among 320,000; Potency, µM (series often up to 9.22 µM), hits mostly activators; AID 485297; note: nearly all actives have a fitted effect of over 60% in size
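Using Huh7 cells stably transfected with Rab9 promoter–luciferase, compounds were incubated 24 h at 37 °C, 5% CO2; luciferase luminescence was read 10 min after reagent addition.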
ELG1 genotox: genotoxicity induction in ELG1-luciferase HEK293T cells; Potency, µM (doses to about 46 µM), actives largely listed as activators; hit rate 1.3% among 330,000; HEK293T ELG1-luciferase reporter, luminescence, 16 h; AID 504466; note: nearly all actives have a fitted effect of over 60% in size
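Luminescence read-out: rising ELG1-luciferase signal, reflecting elevated ELG1 protein under genetic stress, flags genotoxic compounds. Cells were treated for 16 hr at 37 °C before ONE-Glo detection.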
NPC1 prom act: activates the NPC1 promoter; Potency, µM (series often up to 9.22 µM), most hits filed as activators; Huh7 NPC1 promoter luciferase reporter, 24 h; AID 485313; hit rate 2.4% among 320,000; note: nearly all actives have a fitted effect of over 60% in size
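Quantitative HTS used a cell-based reporter: Huh7 cells stably bearing the NPC1 promoter upstream of luciferase were treated with compounds for 24 h, and promoter activation was read as luminescence.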
SMN2 splice up: SMN2 splice variant enhancement. hit rate 2.8% among 210,000. Potency, µM (top dose mostly 46.1 µM), hits mostly activators. HEK293 SMN2-luciferase splicing reporter, luminescence, 30-36 h; note: nearly all actives have a fitted effect of over 55% in size
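HEK293 cells carry an SMN2 […]–luciferase reporter in which exon 7 inclusion puts luciferase in frame. Cells were plated 10-12 h before compound addition, then incubated 30-36 h at 37C. ONE-Glo luminescence was read; sodium butyrate at 4.5 mM final served as control.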
ELG1 DNA repair: inhibitors of ELG1-dependent DNA repair in HEK293T cells | Potency, µM (highest dose often 46.1 µM), actives largely listed as inhibitors | AID 504467 | HEK293T ELG1-luciferase reporter, luminescence, 16 h; DNA damage induced by 5-fluorouridine | hit rate 2.3% among 330,000; note: nearly all actives have a fitted effect of over 55% in size
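Luminescence from the luciferase reporter, measured 30 min after ONE-Glo reagent at room temperature, was the read-out. Beforehand, 2,000 cells per well were exposed for 16 hr at 37 °C to 5-fluorouridine together with compound or vehicle.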
FLuc modulator: inhibits or activates purified firefly luciferase, miR-21 counter-screen; P08659; purified FLuc, Km substrates, luminescence inhibition; Potency, µM (titrated, usually from 57.5 µM), usual class: inhibitors; hit rate 6.9% among 360,000; note: nearly all actives have a fitted effect of over 55% in size
Target sequence (P08659 whole entry, looked up): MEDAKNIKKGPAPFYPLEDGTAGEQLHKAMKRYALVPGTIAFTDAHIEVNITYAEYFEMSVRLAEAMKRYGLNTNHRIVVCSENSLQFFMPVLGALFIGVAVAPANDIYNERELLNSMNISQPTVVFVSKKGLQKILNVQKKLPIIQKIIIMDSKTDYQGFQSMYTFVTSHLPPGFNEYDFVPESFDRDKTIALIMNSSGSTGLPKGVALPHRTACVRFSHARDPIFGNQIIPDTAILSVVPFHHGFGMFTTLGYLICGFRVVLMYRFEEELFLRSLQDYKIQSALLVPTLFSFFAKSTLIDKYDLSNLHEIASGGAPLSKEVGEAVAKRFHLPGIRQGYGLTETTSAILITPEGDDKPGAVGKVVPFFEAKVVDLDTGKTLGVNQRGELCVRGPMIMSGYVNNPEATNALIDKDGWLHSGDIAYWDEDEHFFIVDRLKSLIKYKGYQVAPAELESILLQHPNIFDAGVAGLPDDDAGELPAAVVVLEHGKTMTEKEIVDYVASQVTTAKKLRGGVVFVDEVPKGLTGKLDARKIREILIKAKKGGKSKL
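Biochemical qHTS of compounds, final roughly 60 µM downward over six points, against 10 nM purified firefly luciferase using Km concentrations of substrates (10 uM D-luciferin, 10 uM ATP) in Tris acetate pH 7.5 buffer; luminescence output.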
Numbers stand for hits; - = inactive; ? = inconclusive; . = no result given; [ ] = another dose, or the depositor's remark. Calls come from the whole dose curve; as a rule, active = well fitted curve in the direction sought with a large enough effect; inconclusive = small, poorly fitted or top-dose-only effect, or another doubt; inactive = no such curve, though single readings can be large; an effect the other way counts as inactive or inconclusive.

SMILES	Rab9 prom act	ELG1 genotox	NPC1 prom act	SMN2 splice up	ELG1 DNA repair	FLuc modulator
COc1ccc(-n2ncc3c(N(C)C4CCCCC4)ncnc32)cc1	-	?	-	.	?	0.17µM
C/C=C/c1ccc(O)c(OC)c1	-	-	-	-	-	-
O=C(COc1ccccc1-c1nc(-c2ccccc2)no1)Nc1ccc([N+](=O)[O-])cc1	.	.	.	.	.	-
Cc1nn(C(=O)c2ccc(Cl)cc2)c(C)c1Sc1ccc(Cl)cc1	.	.	.	-	.	-
CCOC(=O)c1cc(-c2ccc(C)cc2)n(CC(=O)Nc2ccccc2F)c1C	.	.	.	-	.	-
COc1ccc(C(=O)/C=C/c2ccc(OC3CSC3)cc2)cc1OC	-	-	-	-	-	?
CCCC1CCc2c(sc(NC(=O)c3cccs3)c2C(N)=O)C1 (stereo not given)	?	-	?	-	?	3.38µM
CC(=O)NCCNc1ncnc2ccc(-c3ccc(C(=O)N(C)C)cc3)cc12	.	.	.	-	.	.
O=C(COc1ccccc1F)NNC(=O)c1ccc2c(=O)n3c(nc2c1)CCC3	-	-	-	.	-	-
O=C(Nc1cc(=O)c2ccccc2o1)N1CCOCC1	-	-	-	-	5.8µM	-
CCCCSCCCNC(=O)c1cn(CC)c2ccc(S(=O)(=O)N(C)C3CCCCC3)cc2c1=O	.	.	.	-	.	-
Cc1ccc(-c2nnc(NC(=O)c3ccco3)o2)c(C)c1	?	-	?	.	?	2.7µM
Cc1ccc(/C=C(\C#N)C(=O)Nc2c(C)cccc2C)s1	-	-	-	-	-	-
COc1ccc(NC(=S)Nc2ccccc2OC)c(OC)c1	-	-	-	-	-	-
FC(F)Sc1ccc(-n2c(-c3ccc(Cl)cc3)c[n+]3c2CCC3)cc1	-	-	-	-	?	-
O=C(Nc1nc2c(s1)CCCC2)c1ccc2ncsc2c1	?	?	?	0.501µM	?	2.39µM
CCOC(=O)N1CCC(N2Cc3cccc(C(=O)Nc4ccc(CC)cc4)c3C2=O)CC1	-	-	-	-	?	12µM
Cc1ccc(C)n1-n1c(C)nc2sc(-c3ccccc3)cc2c1=O	?	?	?	-	?	16.9µM
CCCOc1ccccc1C(=O)Nc1ccc(-c2nc3ccc(C)cc3s2)cc1	.	.	.	13µM	.	4.8µM
COc1ccc(NC(=O)Cn2cnc3c(oc4ccccc43)c2=O)cc1OC	.	.	.	.	.	-
Cc1onc(-c2ccccc2Cl)c1C(=O)OCC(=O)Nc1cccc(S(=O)(=O)N(C)C)c1	-	-	-	-	16µM	-
O=C(c1cc2ccccc2oc1=O)N(Cc1cccs1)C1CCS(=O)(=O)C1 (stereo not given)	?	18µM	-	-	?	19µM
Cc1oc(C(C)(C)C)cc1C(=O)NC(Cc1ccccc1)C(=O)O (stereo not given)	-	-	-	.	-	-
COc1ccccc1-c1cc(C(=O)NCc2ccc(F)cc2)no1	-	-	-	-	-	?
CCOC(=O)c1cn(Cc2ccc(C)cc2)nn1	-	-	-	-	?	-
SMILES	Rab9 prom act	ELG1 genotox	NPC1 prom act	SMN2 splice up	ELG1 DNA repair	FLuc modulator
CSc1nsc(/C=C/Nc2ccc(C)cc2)c1C#N	.	.	.	?	.	1.35µM
CCOC(=O)N1CCC(N2CCCC(C(=O)c3ccc4cc(OC)ccc4c3)C2)CC1 (stereo not given)	-	-	-	.	23.1µM	-
COc1ccc(/C=C2/SC(=S)N(CCCC(=O)N3CCN(C)CC3)C2=O)cc1	-	-	-	.	?	21µM
Oc1cc(Nc2ccc(N3CCCCC3)cc2)cc2cccnc12	-	.	-	.	.	?
CCOC(=O)c1ccc(N2C(=O)c3n[nH]c(-c4ccco4)c3C2c2cccc([N+](=O)[O-])c2)cc1 (stereo not given)	-	-	-	-	18.4µM	-
CN(C)CCCNc1ncnc2c1cnn2-c1ccccc1	-	?	-	-	?	?
Cc1nn(CC(=O)c2ccccc2Cl)c(C)c1[N+](=O)[O-]	4µM	15µM	?	?	?	11µM
CC(=O)Nc1cccc(-c2csc(Nc3ccccn3)n2)c1	1.1µM	?	1.3µM	11µM	?	1.5µM
COc1ccc(C(=O)NC(=S)Nc2ccccc2N2CCOCC2)cc1[N+](=O)[O-]	-	-	-	-	18µM	-
O=C(Nc1nc2nc(-c3ccccc3)cc(-c3ccccc3)n2n1)c1ccco1	-	-	-	-	8.2µM	-
CCOc1cc(/C=C2/C(=O)ON=C2C)cc(Br)c1O	-	-	-	.	-	21µM
CCOc1ncccc1C(=O)Nc1ccc(-c2cn3ccsc3n2)cc1	-	-	-	-	-	-
COc1ccc(CNC(=O)COC(=O)CCCOc2ccc(Cl)cc2Cl)cc1OC	-	-	-	-	?	16.9µM
O=C(Cn1ncc2c3ccccc3n(Cc3cccc(Cl)c3)c2c1=O)Nc1ccc(F)cc1F	.	.	.	-	.	-
COc1ccc(NC(=O)Cn2c(=O)n(-c3ccc(CC(=O)NCC4CCCO4)cc3)c(=O)c3ccccc32)c(OC)c1 (stereo not given)	.	.	.	-	.	-
CC(C)C(=O)Nc1ccc2nn(-c3ccccc3)nc2c1	0.14µM	1.2µM	0.22µM	7.9µM	?	0.67µM
CCOc1ccccc1Oc1coc2cc(O)ccc2c1=O	-	-	-	-	?	-
CCc1nnc(SCC(=O)N2CCCc3ccccc32)nc1CC	-	-	-	-	-	-
CCn1cc(C(=O)NC(C)CCc2ccccc2)c(=O)c2cc(S(=O)(=O)N(C)C)ccc21 (stereo not given)	-[1.84 µM]	-	-	.	21µM	-
CCC(Sc1nc2ccncc2[nH]1)C(=O)Nc1cc(C)ccc1C (stereo not given)	.	.	.	-	.	-
Cc1ccc(NC(=O)c2ccc3snnc3c2)cc1C	?	?	?	20µM	?	15µM
CCOc1ccc(NC(=O)CSc2ccc(-c3ccccn3)nn2)cc1	-	-	-	.	?	-
O=C(CCl)N(c1ccc(Cl)cc1)c1c[nH]c2ccccc12	-	?	-	-	26µM	-
COc1ccc(-c2nc3ccccc3nc2-c2ccccc2)cc1OC	-	-	-	.	?	-
COc1cccc([C@@H]2Oc3ccc(Br)cc3C(=O)[C@H]2OC(=O)N[C@H]2CCCc3ccccc32)c1	.	.	.	-	.	.
COc1ccc(NC(=O)CSc2nnc(NC(=O)C3CCC3)s2)cc1	-	-	-	.	?	-
Cc1cccc(Nc2nc(-c3cccs3)cs2)n1	2.5µM	?	?	1.4µM	?	2.1µM
N#C/C(=C\c1cccc(O)c1)C(=O)Nc1ccc2c(c1)OCCO2	-	-	-	.	?	0.48µM
